Among all 65,000 compounds or so, about 370 (0.57%) were called active.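 How the source made its calls: active means activation above the screen-wide mean activation plus 3 SD (cut at about 19% in these data); inactive means the rest.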 The entries come from a sample that favours actives as a whole.
What follows are compounds tested against 5-hydroxytryptamine receptor 1A (Homo sapiens) (UniProt P08908) (assay: agonism at serotonin HTR1A receptor – cell-based, CHO, Ga15 NFAT-bla reporter, primary screen (AID 567;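 further: 0% = DMSO wells and 100% = 5-CT at EC100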)). Settings: CHO 5-HT1a Ga15 NFAT-bla reporter, FRET ratio; at 10 µM; hits give high values; 0% basal, 100% maximal reference agonist.
Sequence of 5-hydroxytryptamine receptor 1A (Homo sapiens) (P08908 whole entry, looked up): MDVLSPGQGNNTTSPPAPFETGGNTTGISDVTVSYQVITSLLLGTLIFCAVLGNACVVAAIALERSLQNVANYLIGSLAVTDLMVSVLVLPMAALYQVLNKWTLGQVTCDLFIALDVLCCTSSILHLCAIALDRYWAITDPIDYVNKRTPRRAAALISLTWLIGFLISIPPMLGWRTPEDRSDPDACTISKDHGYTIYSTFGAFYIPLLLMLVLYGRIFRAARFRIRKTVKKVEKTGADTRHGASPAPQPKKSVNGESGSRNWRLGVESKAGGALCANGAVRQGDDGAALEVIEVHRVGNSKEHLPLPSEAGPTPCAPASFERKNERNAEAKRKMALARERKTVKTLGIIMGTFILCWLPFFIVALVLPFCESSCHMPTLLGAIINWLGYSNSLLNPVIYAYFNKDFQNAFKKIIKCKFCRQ

activation, active:
COc1ccc(C)cc1NC(=O)c1[nH]c(C)c(C(C)=O)c1C 43.5%
CCOC(=O)c1cc2cc(-c3c(C(=O)OCC)oc4cc(O)cc(O)c4c3=O)ccc2o1 20.4%
O=C(CCn1c(=O)[nH]c2ccccc2c1=O)NCCCN1CCN(c2cccc(Cl)c2)CC1 21.7%
N#Cc1c(N)n(CCOC(=O)c2ccc(Cl)cc2)c2nc3ccccc3nc12 27.6%
COc1ccc(-c2nn(-c3ccccc3)cc2C(=O)Nc2nc(CC(C)=O)ns2)cc1 59.1%
COC(=O)c1ccc2c(=O)n(CC3CCCO3)c(=S)[nH]c2c1 (stereo unspecified) 66.3%
CCC(=O)c1ccc(OCC(O)CN2C(=O)NC(C)(C)C2=O)cc1 (stereo unspecified) 80.3%
Cn1c(C(=O)NCCCN2CCN(c3cccc(Cl)c3)CC2)cc2c(=O)n(C)c3ccccc3c21 36.5%

activation, inactive:
CCCOC(=O)c1cc2ccccc2oc1=O -1.25%
O=C(CSc1ncccn1)NC(=O)NCc1ccccc1 -2.73%
CCOc1ccc(C2C(C(=O)NC)=C(C)Nc3nc4ccccc4n32)cc1OC (stereo unspecified) -2.74%
CCC(C(=O)N1CCOCC1)n1c(C(=O)OC)cc2occc21 (stereo unspecified) -0.28%
Cc1cc(NC(=O)Cn2nc(C(F)(F)F)c3c2CCCC3)no1 -1.46%
Cc1nc2ccccc2cc1O 0.14%
CCCOc1ccc(N2CC(C(=O)Nc3ccccn3)CC2=O)cc1 (stereo unspecified) -1.38%
CC(=O)Nc1ccc(S(=O)(=O)Nc2nc3n(n2)C(c2ccccc2)CC(=O)N3)cc1 (stereo unspecified) -0.5%
CCn1c(SCC(=O)Nc2nccs2)nnc1-c1ccncc1 -0.84%
Fc1cnc(N2CCOCC2)nc1NCc1ccccc1 -1.58%
O=C(c1cccs1)N1CCCC(c2nc(-c3ccc(F)cc3)no2)C1 (stereo unspecified) -1.69%
CSc1ccc(-c2c(C#N)c(N)nc3c2c(C)nn3-c2ccccc2)cc1 1.16%
CCN1C(=O)C(C(=O)NC(C)c2ccccc2)C2CC1(C)Oc1ccccc12 (stereo unspecified) -0.28%
O=C(C1=C(O)C(=O)N(c2ncccn2)C1c1cccs1)c1ccco1 (stereo unspecified) -1.27%
O=C(O)CCCC(=O)Nc1ccccc1-n1ccnc1 -6.2%
CCC1CCCCN1C(=O)Nc1cccc(NC(=O)N2CCCCC2CC)c1 (stereo unspecified) -2.03%
C=CCn1c(N)c(S(=O)(=O)c2cccs2)c2nc3ccccc3nc21 -0.33%
CN(C)c1cc[n+](Cc2ccccc2)cc1 0.31%
O=C(c1ccc(-n2cnnn2)cc1)N1CCN(C(c2ccccc2)c2ccccc2)CC1 -2.96%
O=c1c2cc3c(=O)n(CC4CCCO4)c(=O)c3cc2c(=O)n1CC1CCCO1 (stereo unspecified) -2.73%
COC(=O)CNC(=O)c1ccc2c(c1)S(=O)(=O)c1ccccc1C2=O 1.02%
C=C(Br)Cn1c(CCCC)nc2ccccc21 0.52%
C=CCNc1nnc(SCC(=O)N2CCCCC2)c2ccccc12 0.32%
CN(C)c1ccc(NC(=O)c2ccncc2)c2ccccc12 -2.38%
CC(C)N1C(=O)C2C(C(=O)NC3CCCCC3)C3C=CC2(O3)C1C(=O)NC1CCCC1 (stereo unspecified) -3.66%
CN1C(=O)c2ccc(NC(=O)c3c(F)c(F)c(F)c(F)c3F)cc2C1=O -1.19%
Cc1cnc(NC(=O)CSc2nnc(-c3ccc(Cl)cc3Cl)n2N)s1 -1.25%
CC(=O)c1ccc(N2C(=NC(=O)C(C)C)SC3CS(=O)(=O)CC32)cc1 (stereo unspecified) -1.94%
O=C(COc1ccc(S(=O)(=O)NCCc2ccccc2)cc1)N1CCCC1 -3.17%
Cc1ccc(S(=O)(=O)C(C#N)c2nc3ccccc3nc2N2CCCC2)cc1C (stereo unspecified) 1.05%
O=C(CCn1c(=S)[nH]c2ccccc2c1=O)NCCCN1CCCC1=O -0.9%
Cc1ccc(C(=O)N(CN2CCCC2=O)c2ccc(F)cc2)cc1 -4.03%
COC(=O)c1ccc(Oc2nc(Nc3ccc(F)cc3)nc(N3CCCC3)n2)cc1 0.02%
O=C(Cn1cnc2c(nnn2Cc2ccc(F)cc2)c1=O)NCc1ccc2c(c1)OCO2 -1.47%
CC(=O)Cc1nsc(NC(=O)c2csc3c2CCCC3)n1 0.34%
CCOc1ccc(Cn2nnc(C(=O)Nc3ccc(OC)cc3OC)c2N)cc1 3.25%
CCn1c(-c2cc(OC)ccc2OC)csc1=Nc1c(C)n(C)n(-c2ccccc2)c1=O -3.67%
CCOC(=O)Cc1csc(NC(=O)CSc2nc(C)cc(=O)[nH]2)n1 -1.16%
Cc1noc(COc2ccccc2OCC(O)CNC(C)(C)C)n1 (stereo unspecified) 2.09%
COc1cccc(Oc2ccc(N)cc2)c1 -1.26%
COc1ccc(S(=O)(=O)N2CCC(C(=O)N3CCOCC3)CC2)cc1OC -2.94%
O=C(CSc1nnc(-c2ccco2)o1)NCC(=O)c1ccccc1 0.23%
CCC(=O)Nc1ccccc1C(=O)N1CCN(Cc2ccccc2)CC1 -6.46%
Cc1nonc1OCCn1nnnc1N 0.59%
O=C(CSc1ncccn1)NCCc1ccccc1 0.69%
COc1ccc(F)cc1S(=O)(=O)Nc1ccc2c(c1)OCO2 -5.74%
CC(C)CCNC(=O)C1CCCN(S(=O)(=O)c2ccc(F)cc2)C1 (stereo unspecified) 0.42%
CCCC(=O)Nc1ccc(C(=O)NCCCn2ccnc2)cc1 -3.99%
CC(=O)c1cccc(S(=O)(=O)N2CCC(n3nnc4cc(F)ccc43)CC2)c1 1.45%
COC(=O)C1=CN(C)C=C(C(=O)OC)C1c1ccc(Cl)cc1Cl 13.7%
CC1(C)NC(=O)N(CCOc2cccc(Oc3ccccc3)c2)C1=O -2.31%
CCc1ccccc1N(CC(=O)N1CCN(c2ccccc2F)CC1)S(C)(=O)=O -1.54%
COc1cccc(OCC(O)CN2CCN(CCO)CC2)c1 (stereo unspecified) 1%
O=C(NC1CC2CCCC(C1)N2C(=O)N1CCCCC1)C1CCCCC1 (stereo unspecified) 2.68%
CC1Cn2c(nnc2-c2cccs2)S1 (stereo unspecified) 0.5%
O=C(Nc1ccc(Cl)cn1)Nc1cccs1 -4.12%
CN(C)S(=O)(=O)c1ccc(Oc2ccc(S(=O)(=O)N(C)C)cc2)cc1 -1.45%
CCOC(=O)CSc1nnc(-c2ccncc2)o1 -4.83%
Fc1ccc(Cn2nnnc2C(c2cccs2)N2CCCCCC2)cc1 (stereo unspecified) -2.4%
O=C(CN1CCOCC1)Nc1c(-c2ccccc2)c2cc(Br)ccc2[nH]c1=O -1.84%
Cc1ccc(CNC(=O)C2CCCN(S(C)(=O)=O)C2)cc1 (stereo unspecified) 0.44%
Cc1cc(N2C(=O)c3ccc(C(=O)NCc4ccccc4)cc3C2=O)no1 -3.09%
O=C(CN1C2CCC1CC(NC(=O)C1CC1)C2)NCc1ccccc1 (stereo unspecified) 0.81%
O=C(CN1CCN(c2ccccc2F)CC1)c1ccc2c(c1)OCO2 -1.08%
COc1cccc2c(C)c(C(=O)O)[nH]c12 1.98%
Cn1nc(-c2ccc(Cl)cc2)c2cc(C(=O)NCc3ccco3)sc21 -2.11%
Cc1noc(NS(=O)(=O)c2ccc(NC(=O)C34CCC(CC3)C4)cc2)c1C 0.73%
COC(=O)c1ccc(S(=O)(=O)c2ccc(C(=O)OC)s2)s1 2.5%
CC(C)NS(=O)(=O)c1ccc(CCC(=O)N2CCOCC2)cc1 -3.1%
O=C(Nc1ccccc1N1CCN(c2ccccc2)CC1)c1cccc(F)c1 3.42%
CC1CCCC(C)N1CCCNC(=O)c1cc2c(=O)n(C)c3ccccc3c2n1C (stereo unspecified) -1.82%
CC(C)(C)OC(=O)c1c(N)n(CCCN2CCCC2=O)c2nc3ccccc3nc12 4.61%
COc1ccc(C(C(O)C(=O)c2c[nH]c3ccccc23)N2CCN(c3ccccc3)CC2)cc1 (stereo unspecified) -3.45%
CN(c1nc2ccccc2n2c(-c3ccco3)nnc12)S(=O)(=O)c1ccccc1 0.58%
CCOC(=O)c1c(C)[nH]c(C(=O)NCc2ccccc2OC)c1C -0.94%
Cc1c(NC(=O)C(C)OC(=O)c2cc3c4ccccc4n(C)c3s2)c(=O)n(-c2ccccc2)n1C (stereo unspecified) 1.13%
Cc1ccc2nc(NC3=NCN(CCc4ccccc4)CN3)nc(C)c2c1 -1.7%
Cc1ccc(CNC(=O)CN2CCN(Cc3ccc(Cl)cc3)C2=O)cc1 0.67%
COc1ccc(C(=O)Nc2ccc(S(=O)(=O)Nc3onc(C)c3C)cc2)cc1OC -4.48%
CCCC(=O)Nc1nnc(CC(=O)OCC)s1 -1.79%
N#CNC1=NCN(CCc2ccccc2)CN1 -0.74%
O=C(CCCn1c(=O)[nH]c2cc(Cl)ccc2c1=O)NCCN1CCN(c2ccccc2)CC1 -0.6%
Cc1nc(N2CCCC2C(=O)O)c2oc3ccccc3c2n1 (stereo unspecified) 0.22%
CCC(C)NC(=O)C1CCC(=O)N1Cc1ccc(C)cc1 (stereo unspecified) -3.11%
Cc1onc(-c2ccccc2)c1C(=O)Nc1ccccc1C#N -0.43%
CCCc1nc(-c2ccccc2O)n(-c2ccccc2)n1 -3.29%
Cc1ccc(NC(=O)Cn2nc(C)c3ccccc3c2=O)c(C)c1 -0.44%
CCCCOc1ccc(Cl)cc1CSc1nncn1N -1.4%

— PubChem BioAssay AID567 (The Scripps Research Institute Molecular Screening Center, 2006)
